Only some compounds are listed: those with a hit (about 32% of all), similar ones and a draw of the others.
CYP2C19 activ = human CYP2C19 activators, primary screen, biochemical, luminescence; Cytochrome P450 2C19 (Homo sapiens), P33261; 96,000 tested, under 10 active; recombinant CYP2C19, luciferin-H EGE luminescence; stronger effect = higher value; 0 = fully inhibited enzyme, 1 = untreated enzyme; activation factor at 5 µM;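 active = activation factor of at least 2 at 5 µM in the primary screen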;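 note: 0 = wells with 2.5 mM tranylcypromine and 1 = vehicle-only wells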
Target sequence (P33261 whole entry, looked up): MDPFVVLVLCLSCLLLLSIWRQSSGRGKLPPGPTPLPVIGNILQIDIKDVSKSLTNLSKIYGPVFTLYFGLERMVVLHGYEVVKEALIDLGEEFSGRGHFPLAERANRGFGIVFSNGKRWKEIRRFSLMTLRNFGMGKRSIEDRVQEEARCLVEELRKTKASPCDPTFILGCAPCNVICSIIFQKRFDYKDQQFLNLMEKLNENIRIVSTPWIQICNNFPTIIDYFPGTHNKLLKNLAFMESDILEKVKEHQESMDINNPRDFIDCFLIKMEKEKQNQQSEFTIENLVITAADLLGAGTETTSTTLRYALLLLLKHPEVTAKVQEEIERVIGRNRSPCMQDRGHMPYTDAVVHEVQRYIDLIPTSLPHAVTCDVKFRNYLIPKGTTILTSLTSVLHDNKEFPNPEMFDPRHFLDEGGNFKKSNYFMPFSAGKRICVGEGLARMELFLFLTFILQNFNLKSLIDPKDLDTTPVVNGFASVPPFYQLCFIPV
CYP2C9 activ = human CYP2C9 activators, primary screen, biochemical, luminescence | recombinant CYP2C9, luciferin-H conversion; stronger effect = higher value; factor 1 = untreated enzyme, 0 = blocked | activation factor at 5 µM | 1.4% of 96,000 active;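 active = activation factor of 2 or more for CYP2C9 at a 5 µM dose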;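 note: 0 = sulfaphenazole-blocked wells and 1 = vehicle-only wells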
CYP2C9 inhib = blockers of cytochrome P450 2C9 activity – biochemical, luminescence, ADME assay, primary screen; inhibition, % at 5 µM; 20% of 96,000 active; CYP2C9 Supersomes, luciferin-H conversion;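 active = blocking of liver enzyme CYP2C9 beyond about 50% at 5 µM, limit read from the data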
PostGolgi yeast = phenotypic screen on post-Golgi transport, primary screen; post-Golgi transport phenotypic cell assay; inhibition, % at 10 µM; 0.9% of 98,000 active; AID 739, 2007;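 note: yeast cells grown in 1536-well plates; yeast grown about 18 h at 30C before absorbance read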
PostGolgi ctrl = growth inhibition of yeast control strain, primary screen, counter-screen for post-Golgi transport modulator project | inhibition, % at 10 µM | 5% of 98,000 active | efflux-deficient yeast background strain, growth absorbance A615, 16 h | AID 738, 2007
CYP2C19 inh = blockers of cytochrome P450 2C19 activity – biochemical, luminescence, ADME assay, primary screen; P33261; CYP2C19 Supersomes, luciferin-H EGE luminescence, 30 min; inhibition, % at 5 µM; 21% of 96,000 active;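 active = CYP2C19 inhibition above a set limit at 5 µM in the primary screen, cut at about 50% in these data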;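 note: plate controls were negative control wells for no effect and 2.5 mM tranylcypromine positive control for full effect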
An asterisk follows results filed as active. Cut-off read from the data, not from the text of the source, unless noted: active = inhibition above about 30%; inactive = the rest.

What do the screens show for `c1ccc(-c2cc(-c3nnc4n3N=C(c3ccc5ccccc5c3)CS4)[nH]n2)cc1`?
CYP2C19 activ: 1; CYP2C9 activ: 0.5; CYP2C9 inhib: 49; PostGolgi yeast: 5; PostGolgi ctrl: 24; CYP2C19 inh: 5

How did CN(C)CCCOC(=O)C1c2ccccc2Oc2ccccc21 do in these assays?
CYP2C19 activ: 0.3; CYP2C9 activ: 1.2; CYP2C9 inhib: -23; PostGolgi yeast: 21; PostGolgi ctrl: 13; CYP2C19 inh: 74*

Results for COc1ccc(OCc2nnc3n2N=C(c2ccc(OC)cc2)CS3)cc1 ?
CYP2C19 activ: 0.1; CYP2C9 activ: 0.1; CYP2C9 inhib: 90*; PostGolgi yeast: -2; PostGolgi ctrl: 32*; CYP2C19 inh: 88*

How did Cc1ccc(N(CC(=O)Nc2ccc(C)cc2C)S(=O)(=O)N2CCCC2)cc1 do in these assays?
CYP2C19 activ: 0.8; CYP2C9 activ: 0.2; CYP2C9 inhib: 80*; PostGolgi yeast: -5; PostGolgi ctrl: 25; CYP2C19 inh: 20

What do the screens show for `CCS(=O)(=O)N1Cc2ccccc2CC1C(=O)NCC12CC3CC(CC(C3)C1)C2` (stereo unspecified)?
CYP2C19 activ: 0.1; CYP2C9 activ: 0.3; CYP2C9 inhib: 68*; PostGolgi yeast: 3; PostGolgi ctrl: 25; CYP2C19 inh: 92*

How did O=S(=O)(NC1CCCCC1)c1ccc(-c2csnn2)s1 do in these assays?
CYP2C19 activ: 0; CYP2C9 activ: 0.4; CYP2C9 inhib: 61*; PostGolgi yeast: 4; PostGolgi ctrl: 7; CYP2C19 inh: 100*

What do the screens show for `Cc1ccc(Cn2cccc(NC(=O)NC3CCCCC3)c2=O)cc1`?
CYP2C19 activ: 0.4; CYP2C9 activ: 0.7; CYP2C9 inhib: 33; PostGolgi yeast: -10; PostGolgi ctrl: 15; CYP2C19 inh: 65*

What do the screens show for `COc1cccc(Cn2nnc(C(=O)Nc3cc(Cl)ccc3OC)c2N)c1`?
CYP2C19 activ: 1; CYP2C9 activ: 2.1*; CYP2C9 inhib: -106; PostGolgi yeast: -12; PostGolgi ctrl: 22; CYP2C19 inh: -4

How did CON(c1nc(Cl)nc(N(C)C)n1)S(=O)(=O)c1ccccc1Cl do in these assays?
CYP2C19 activ: 0.3; CYP2C9 activ: 1.2; CYP2C9 inhib: -24; PostGolgi yeast: 5; PostGolgi ctrl: 3; CYP2C19 inh: 69*

How did O=C(Oc1ccc(-c2ccccc2)cc1)N1CCOCC1 do in these assays?
CYP2C19 activ: 1.1; CYP2C9 activ: 1.2; CYP2C9 inhib: -20; PostGolgi yeast: -6; PostGolgi ctrl: 1; CYP2C19 inh: -9

Results for C#CCOC(=O)CCC(=O)Nc1cc(OC)nc(OC)n1 ?
CYP2C19 activ: 1; CYP2C9 activ: 1; CYP2C9 inhib: 3; PostGolgi yeast: 0; PostGolgi ctrl: 1; CYP2C19 inh: -3

Results for COc1ccc(S(=O)(=O)Nc2cc(C)nn2-c2ccccc2)cc1 ?
CYP2C19 activ: 0.8; CYP2C9 activ: 0; CYP2C9 inhib: 98*; PostGolgi yeast: -4; PostGolgi ctrl: 8; CYP2C19 inh: 18

What do the screens show for `Cc1ccc(CNC(=O)C2CCCN(Cc3cnn(-c4ccccc4)c3-n3cccc3)C2)cc1` (stereo unspecified)?
CYP2C19 activ: 0.8; CYP2C9 activ: 0.6; CYP2C9 inhib: 44; PostGolgi yeast: 5; PostGolgi ctrl: 5; CYP2C19 inh: 20

Results for Cc1ccc(N(CC(=O)NC2CCC(C)CC2)S(=O)(=O)c2cccnc2)cc1 (stereo unspecified) ?
CYP2C19 activ: 0.5; CYP2C9 activ: 0.7; CYP2C9 inhib: 26; PostGolgi yeast: -5; PostGolgi ctrl: 13; CYP2C19 inh: 49

Results for O=C1C2C3C=CC(C3)C2C(=O)N1CNc1ccccc1 (stereo unspecified) ?
CYP2C19 activ: 1.1; CYP2C9 activ: 1.4; CYP2C9 inhib: -43; PostGolgi yeast: 7; PostGolgi ctrl: 20; CYP2C19 inh: -11

How did Clc1ccccc1/C=N/c1cc(-c2ccccc2)nn1-c1ccccc1 do in these assays?
CYP2C19 activ: 1.1; CYP2C9 activ: 1; CYP2C9 inhib: -4; PostGolgi yeast: -2; PostGolgi ctrl: 1; CYP2C19 inh: -8

How did CC1=CC(C)(C)C(C(=O)O)C(C(=O)O)C1 (stereo unspecified) do in these assays?
CYP2C19 activ: 1.1; CYP2C9 activ: 1; CYP2C9 inhib: 1; CYP2C19 inh: -8

Results for Cc1ccc(S(=O)(=O)NCC(c2cccnc2)N(C)C)cc1 (stereo unspecified) ?
CYP2C19 activ: 0.4; CYP2C9 activ: 0.9; CYP2C9 inhib: 7; PostGolgi yeast: -3; PostGolgi ctrl: -6; CYP2C19 inh: 61*

Results for c1ccc(CN(Cc2cccs2)C(c2cccs2)c2nnnn2C2CCCC2)cc1 (stereo unspecified) ?
CYP2C19 activ: 0.7; CYP2C9 activ: 0.6; CYP2C9 inhib: 41; PostGolgi yeast: 1; PostGolgi ctrl: 10; CYP2C19 inh: 32

What do the screens show for `O=[N+]([O-])c1ccc2c(c1Nc1ccccc1)=NC1(CCCCC1)N=2`?
CYP2C19 activ: 0.9; CYP2C9 activ: 0.5; CYP2C9 inhib: 53*; PostGolgi yeast: 10; PostGolgi ctrl: 2; CYP2C19 inh: 10

What do the screens show for `CCCC(=O)NC(=S)Nc1ccccc1F`?
CYP2C19 activ: 0.6; CYP2C9 activ: 0.7; CYP2C9 inhib: 29; PostGolgi yeast: -6; PostGolgi ctrl: 13; CYP2C19 inh: 42

Results for COc1ccc(S(=O)(=O)N(CC(=O)O)c2ccccc2)cc1 ?
CYP2C19 activ: 1.1; CYP2C9 activ: 0.9; CYP2C9 inhib: 8; PostGolgi yeast: -12; PostGolgi ctrl: 10; CYP2C19 inh: -10

How did CC(C)c1cc(NCCCN2CCOCC2)n2c(nc3ccccc32)c1C#N do in these assays?
PostGolgi yeast: -8; PostGolgi ctrl: 1

What do the screens show for `Cc1noc(C)c1S(=O)(=O)N1CCCC(C(=O)N2CCC(C)CC2)C1` (stereo unspecified)?
CYP2C19 activ: 1; CYP2C9 activ: 1; CYP2C9 inhib: -1; PostGolgi yeast: 4; PostGolgi ctrl: 0; CYP2C19 inh: 0

How did COc1ccc2[nH]c(=O)c3c(c2c1)OC(C)(C)C=C3 do in these assays?
CYP2C19 activ: 0.8; CYP2C9 activ: 0.5; CYP2C9 inhib: 48; PostGolgi yeast: 4; PostGolgi ctrl: 8; CYP2C19 inh: 16

How did Cc1cccc(OCCCCc2c(C)n[nH]c2C)c1 do in these assays?
CYP2C19 activ: 0.1; CYP2C9 activ: 0.2; CYP2C9 inhib: 76*; PostGolgi yeast: 3; PostGolgi ctrl: 18; CYP2C19 inh: 89*

From PubChem BioAssay
